Reference: PubChem BioAssay (NCI)
The panel holds about 83,000 compounds, 20% with a hit somewhere; the sample as a whole holds those more often.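 96-well plates, one dose, 48 hours. Percent growth reported; active if below 10.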 Values without a mark were called inactive. The source made the active and inactive calls.

Tests used:
Assay in all cases: NCI-60 one-dose screen, 48 h (100 = growth as untreated, 0 = no growth, -100 = all killed)
Details in all cases: 10 µM unless noted
[1] = test system: SR leukemia
[2] = test system: RPMI-8226 leukemia
[3] = test system: OVCAR-8 ovarian
[4] = test system: OVCAR-5 ovarian
[5] = test system: OVCAR-4 ovarian
[6] = test system: SK-OV-3 ovarian
[7] = test system: IGROV1 ovarian
[8] = test system: OVCAR-3 ovarian
[9] = test system: HS 578T breast
[10] = test system: NCI/ADR-RES ovarian

SMILES | growth [1] | growth [2] | growth [3] | growth [4] | growth [5] | growth [6] | growth [7] | growth [8] | growth [9] | growth [10] [%]
COc1ccccc1S(=O)(=O)Nc1ccc2c3c(cc(-c4ccoc4)nc13)C(=O)N2C | 59.2% | 15.5% | 70.5% | 76.3% | 55.1% | 59.3% | 62% | 74% | 56.2% | 55.1
COc1ccc(C(=O)NC(=O)Nc2ccc3c(c2)NC(=O)/C3=C\c2[nH]c(C)c(C(=O)O)c2C)cc1 | 34.3% | 83.2% | 39.9% | 121% | 93% | 118% | 75.4% | 52.7% | 46.8% | 99.1
Cc1cccc(CC(=O)c2ccccc2)n1 | 94.4% | 89.4% | 91.8% | 83.8% | 90% | 92.2% | 97% | 105% | 91% | 75.7
COC(=O)CCCNS(=O)(=O)c1cc(C(=O)Nc2ccc(NC(=O)c3cc(S(=O)(=O)NCCCC(=O)OC)c(O)c(O)c3O)cc2)c(O)c(O)c1O | 70.4% | 96% | 73.6% | 107% | 98.3% | 83.8% | 100% | 102% | 100% | 94.2
Nc1nccc(=S)[nH]1 | 87.1% | 96.6% | 104% | 111% | 114% | 102% | 107% | 109% | 103% | 107
S=c1[nH]nc(Cn2c3ccccc3c3ccncc32)o1 | 99.9% | 97.3% | 94.2% | 102% | 96.7% | 94.5% | 103% | 97.8% | 106% | 102
CC1CCC(C(C)C)C(NN)C1 (stereo not given) | 103% | 104% | 92.8% | 107% | 111% | 91.8% | 109% | 113% | 102% | 106
O=C(/C=C/c1ccccc1)Oc1ccc(/C=C/c2cc(OC(=O)/C=C/c3ccccc3)cc(OC(=O)/C=C/c3ccccc3)c2)cc1 | 92% | 99.8% | 84.7% | 96.6% | 100% | 86.5% | 98.6% | 107% | 95.9% | 103
COc1cc2ncnc(Oc3ccc(NC(=O)Nc4ccc(C5(C#N)CCCC5)cc4)c4ccccc34)c2cc1OC | 70.3% | 58.8% | 0.585% (active) | 81% | -1.26% (active) | 40.7% | 40% | 52% | 29.6% | 72.2
CS(=O)(=O)Nc1cccc(-c2ccc3ncnc(Nc4ccc(F)c(Cl)c4)c3c2)c1 | -2.28% (active) | 18.4% | 29% | 49.1% | 37% | -10.8% (active) | -3.89% (active) | 25.9% | 11.5% | 39.2
COC(=O)/C=C/C(=O)c1cc(C)cc(C)c1O | 90% | 104% | 111% | 98.9% | 101% | 104% | 106% | 102% | 112% | 99.5
Fc1ccc(Nc2ncnc3ccc(-c4cn[nH]c4)cc23)cc1Cl | 0.823% (active) | 38.9% | 44.1% | 75.7% | 55.5% | -11.6% (active) | 5.6% (active) | 50.6% | 31.4% | 51.6
O=c1nc(N2CCOCC2)oc2c(-c3cccc4ccccc34)cccc12 | 72.9% | 96.1% | 85.2% | 89.2% | 97.1% | 90% | 75.4% | 85.8% | 83.8% | 83.7
COc1ccc(Cl)cc1NC(=O)c1cc2c(n1C)-c1nc(NC(=O)C(C)(C)C)sc1CC2 | 85.2% | 83.4% | 109% | 104% | 94.8% | 67.7% | 98.1% | 105% | 98.5% | 93.8
OC[C@@H](O)C(O[C@@H]1O[C@H](CO)[C@H](O)[C@H](O)[C@H]1O)[C@H](O)[C@@H](O)CO (stereo not given in full) | 87.4% | 103% | 98.6% | 91.8% | 106% | 99.5% | 95.9% | 103% | 129% | 95.4
O=[N+]([O-])c1ccc(NS(=O)(=O)c2cc(Cl)ccc2Cl)c2ccccc12 | 60.1% | 14.1% | 79.5% | 89.1% | 54% | 59.6% | 82.3% | 33.7% | 54.3% | 59.3
CO[C@H]1/C=C/C=C/C=C/C[C@H](OC(=O)[C@@H](C)NC(=O)C2CCCCC2)[C@H](C)[C@@H](O)/C(C)=C\CCC2=CC(=O)C=C(NC(=O)C1)C2=O | 3.26% (active) | -26.5% (active) | -16.2% (active) | 3.19% (active) | -13.9% (active) | -21.3% (active) | 3.97% (active) | -19.9% (active) | -16.2% (active) | 32
COc1ccc(Cl)cc1NC(=O)c1cc2c([nH]1)-c1nc(NC(=O)C(C)(C)C)sc1CC2 | 28.2% | 83.8% | 26.8% | 108% | 57% | 82.1% | 65.3% | 32.8% | 44% | 40.9
COc1ccc(-c2cnc(-c3ccc(F)cc3)[nH]2)cc1 | -29.7% (active) | 44.5% | 103% | 116% | 98.3% | 121% | 95.3% | 91.3% | 99.2% | 115
COc1ccccc1S(=O)(=O)Nc1ccc2c3c(cc(-c4cnn(C)c4)nc13)C(=O)N2C | 46.1% | -4.77% (active) | 47.1% | 54.1% | 51% | 14.8% | 18.4% | 34.1% | 23.8% | 35.9
O=C(Cn1c2ccccc2c2ccncc21)N/N=C/c1cc(O)c(O)c(O)c1 | 106% | 100% | 103% | 111% | 110% | 99.4% | 107% | 106% | 105% | 103
COc1cc2ncnc(Oc3ccc(NC(=O)Nc4ccc(CN5CCOCC5)c(C(F)(F)F)c4)c4ccccc34)c2cc1OC | 17.1% | -20.4% (active) | 18.9% | 50.1% | 13.7% | -6.16% (active) | 6.05% (active) | 31.9% | 45.5% | 21.8
CCn1cc(/C=C2\Oc3cc(OCC#N)ccc3C2=O)c2cc(OC)ccc21 | 19.2% | 15.1% | 21% | 62.1% | 85.6% | 43.3% | 43.3% | -6.84% (active) | 29.4% | 11.2
C=CCOc1ccc(/C(Cl)=N/N=C(\Cl)c2cc(OC)c(OC)c(OC)c2)cc1 | 17% | 70.3% | 62.6% | 97.5% | 84.3% | 64.7% | 64% | 77.1% | 75.5% | 77.6
CS(=O)(=O)Nc1cccc(-c2ccc3ncnc(Nc4cncc(Cl)c4)c3c2)c1 | -10.5% (active) | -8.07% (active) | 38.7% | 56.7% | 50.9% | -7.86% (active) | -13.8% (active) | 31.9% | -2.64% (active) | 79.7
O=C(O)c1ccc(-n2cc(/C=N/Nc3ccc(F)cc3)c(-c3cccc(C(F)(F)F)c3)n2)cc1 | 87% | 47.2% | 78.4% | 78.2% | 92.4% | 94.6% | 74.8% | 70.8% | 89.2% | 65.2
O=C1CCC(c2c(O)cc(O)c3c(=O)c(O)c(-c4ccc(O)c(O)c4)oc23)N1 (stereo not given) | 96.2% | 99.5% | 105% | 104% | 108% | 85.1% | 107% | 101% | 100% | 96.8
